Measurements reported in ChEMBL document CHEMBL4513216, “Probing the Open Global Health Chemical Diversity Library for Multistage-Active Starting Points for Next-Generation Antimalarials” (ACS Infect Dis, 2020).
Among all 69,000 compounds or so, about 8,600 (12%) showed an effect of 50% or more. The full list was thinned out, with strong results kept by preference.

Tested on: Plasmodium berghei
Experiment: Screen against P. berghei liver stage (PbLuc), transformed with Luciferase, at 10uM
Assay type: functional, HepG2
Details: tested at 10 uM

SMILES	INHIBITION
Cc1nn(C)c(C)c1CN1CCCC(c2ccc(C(=O)O)cc2)C1 (configuration not stated)	6.88%
Cn1ccc(C(=O)N2CCCC(Cc3cccc4cccnc34)C2)n1 (configuration not stated)	-0.371%
O=C(NCC1CCC2(CCNCC2)CO1)c1ccno1 (configuration not stated)	5.36%
c1cc2c(cc1Cn1cc(C3CCOC3)nn1)CCCO2 (configuration not stated)	46.7%
CC(=O)N1N=C(c2cccs2)OC1C(=O)Nc1ccccc1 (configuration not stated)	-4.32%
Cc1nc2cc(O)nn2c(C)c1CCC(=O)NCCc1nccn1C	30.6%
C1CCC(c2nn3c(C4CCCO4)nnc3s2)C1 (configuration not stated)	1.24%
CN(C)C(=O)C1CN(Cc2cccs2)CCN(S(C)(=O)=O)C1 (configuration not stated)	32.8%
CN(C)C(=O)NCc1nnn2c1CN(CC1CCOCC1)CCC2	-51%
CCN(CC)C(=O)CCc1nc(-c2cnn3c(C)cc(C)nc23)no1	57.7%
CCOC(=O)N1CC2(CCNCC2)c2cc(Cl)ccc21	21.1%
COc1ccc(C(=O)NCCCn2ccnc2)c(OC)n1	26.6%
NCC1CCC(C(NC(=O)c2ccccc2)c2ccccn2)CC1 (configuration not stated)	48.8%
Cc1cc(C(N)=O)ccc1NC(=O)N1CCN(c2cccs2)CC1	65.6%
CCNc1ncc(C(=O)NCC2OCCc3ccccc32)cn1 (configuration not stated)	41.5%
Cc1nn(C)c(C)c1CNC(=O)c1cc(NC(=O)C2CC2)n(C)n1	31.35%
Cc1occc1CNC(=O)C1CCN(C(=O)OC(C)(C)C)C1 (configuration not stated)	-2.27%
CCC(O)CN1CCN(C(=O)c2ccn(C)c(=O)c2)CC1 (configuration not stated)	13.3%
O=C(NCc1ccon1)Nc1cc(F)ccc1N1CCCCC1	28.8%
CNC(=O)C1CCN(c2nc3nc[nH]c(=O)c3s2)CC1	24.7%
CNC(=O)NCC1CCC2(CCN(C(=O)c3cccnc3)CC2)CO1 (configuration not stated)	41.2%
CC(C)C[C@H]1CN(c2nc3c(cc2C(N)=O)CCC3)CC[C@@]1(C)O	-22.5%

SMILES	INHIBITION
CC(=O)N1[C@H](Cn2cncn2)C[C@@H]2CN(Cc3ccncc3)CC[C@@H]21	55.9%
Cc1ccc(CC2COCCN(Cc3ccccc3)C2)nc1 (configuration not stated)	35%
CSc1ccsc1C(=O)N1CCN(CC(C)(C)O)CC1	25.3%
CN(C)S(=O)(=O)CCNc1ncc2c(n1)CCN2c1ccccc1	-26.9%
CCOC(=O)CCCNC(=O)CN1CCN(c2ncccn2)CC1	1.81%
Cc1sc2c(C3CCCN(C(C)C)C3)nc(C)n2c1C (configuration not stated)	-12.9%
CS(=O)(=O)NCC1CCCCN1C(=O)c1csc(-c2ccsc2)n1 (configuration not stated)	-89.3%
O=C(CCn1ncc2c(Cl)cccc21)NCC1CC1	68.9%
COCCNc1nc(NCCc2ccccc2)nc2nccnc12	-14.9%
CC(C)c1nc(C(=O)N2CCc3ccccc3C2C(=O)O)cs1 (configuration not stated)	6.61%
Oc1ccc(-c2c(-c3ccccc3)ncn2C[C@H]2CCCN2)cc1	-9.17%
Cc1cc(C(=O)NCC(O)c2c(Cl)cccc2Cl)nn1C (configuration not stated)	25.2%
CCc1nc(CN2CCOC(CNc3cccnn3)C2)cs1 (configuration not stated)	41.5%
Cc1nc(CN2CCCC2Cn2cccn2)nc2ccccc12 (configuration not stated)	27.6%
COc1ccc(CN(Cc2cnc(N)nc2)CC2CCCO2)c(OC)c1 (configuration not stated)	23.2%
NC(=O)c1nc(COc2ccc3c(c2)OCO3)no1	-83.7%
COC(=O)CC(NC(=O)c1cccc(CS(C)(=O)=O)c1)c1cccs1 (configuration not stated)	71.2%
Cc1nc(CN2CCCC(Cn3cncn3)C2)nc2ccccc12 (configuration not stated)	29.95%
c1ccc2nc(CN3CCCC3c3noc(C4CC4)n3)ccc2c1 (configuration not stated)	54.7%
CCOCc1cnc2n1CCN(Cc1scnc1C)C2C (configuration not stated)	20.1%
Cc1cc(-c2ccccc2C(=O)O)nc(C2CCCN2S(C)(=O)=O)n1 (configuration not stated)	12.8%
Cc1ccccc1OC1CCN(CC(=O)Nc2cnn(C)c2C)CC1	33.2%

SMILES	INHIBITION
Cc1ccc(CN2CCc3nnc(CN4CCCC4=O)n3CC2)o1	3.81%
CN1CCN(C2CCN(c3ccnc(-c4ccccc4)n3)CC2)C1=O	91.1%
F[C@@H]1CN(CC2CC2)C[C@@H]1OCc1nc2ccccc2o1	-3.5%
CCn1cc(-c2nn3c(C(F)(F)F)nnc3s2)c(C)n1	4.12%
CCc1ncc2c(n1)CN(CC(=O)Nc1nncs1)CC2	33.8%
CCc1ccc(CN(CCN(C)C)Cc2ccc(C)s2)nc1	22%
CC(=O)N1C[C@H]2CCCN(S(=O)(=O)c3ccc(Cl)s3)[C@H]2C1	3.48%
CNC(=O)C1CCN(c2cc(C3CCNCC3)nc(C)n2)C1 (configuration not stated)	26.4%
Cc1ccc(NC2CCN(C(=O)COc3cccc(F)c3)CC2)nn1	4.52%
COc1ccc(Oc2ncccc2C(F)(F)F)cc1CN1CCCC1	66.6%
O=C(c1ccncc1)N1CCN(c2ccc(F)cc2Cl)CC1	23.8%
Cc1ccc(N2CCCC(NCc3cscn3)C2)nn1 (configuration not stated)	26.8%
Cn1c(C2CC2)nc2c1CCN(CC(=O)Nc1nncs1)C2	17%
Cc1nc(Nc2ncccn2)cc(C2CCCN2C)n1 (configuration not stated)	0.301%
Clc1ccc(CN2CCCC2Cn2cncn2)c2ncccc12 (configuration not stated)	23.45%
O=C(CC1CC1)N1CCC2(CC1)CN(c1ccsc1)C(=O)CO2	38.1%
CCN(CC)CC(=O)N1CCCCC1c1nc(C)cs1 (configuration not stated)	-67.3%
CCNC(=O)Nc1ccc(N2CCC(OC)CC2)c(C(F)(F)F)c1	89.6%
Cc1cccc(CN2CCc3c(COCC(=O)N(C)C)nn(C)c3C2)n1	76.2%
CC(=O)N1CCC(Cc2cnc(C(=O)N3CCCC3)cn2)C1 (configuration not stated)	7.52%
COc1c(CNC2CCc3cc(Cl)ccc32)c(C)nn1C (configuration not stated)	59%
CC(C)N1CCC2(CC1)CC(CC(N)=O)c1ccc(F)cc12 (configuration not stated)	58.7%

SMILES	INHIBITION
CC(C)Cc1cc(CNC(=O)c2ccccc2C2CCNC2)no1 (configuration not stated)	68.4%
O=C(c1cccnc1)N1CCC[C@]2(C[C@H](Oc3ncccc3F)CO2)C1	-7.59%
O=C(NC1CCCN(Cc2c(F)cccc2F)C1)c1cnccn1 (configuration not stated)	23.7%
CC(C)c1nccn1-c1cncc(C2CCCN2Cc2cccnc2)n1 (configuration not stated)	27.6%
CN(C(=O)CC1=CCCCC1)C1CCCN(C2Cc3ccccc3C2)C1 (configuration not stated)	28.3%
CCOC(=O)c1cccc(N2CCCC3(CCC(=O)N(C4CC4)C3)C2)n1 (configuration not stated)	28.7%
CCn1ccnc1CN1CCN(c2cc(C)nc(C3CCCN3)c2)CC1 (configuration not stated)	11.02%
Fc1ccc(-c2nc(CN3CCCC3Cn3cncn3)co2)cc1 (configuration not stated)	4.71%
O=c1oc(-c2cccs2)nn1CC(O)c1ccc(F)cc1 (configuration not stated)	-23.5%
Nc1ccc(C(=O)N2C[C@H]3CC[C@@H](C2)N(Cc2ccccc2)C3)cn1	-20.8%
COc1ncc(CN2CC[C@@](C)(O)[C@H](Oc3cccc(F)c3)C2)cn1	37.9%
COc1cccc(C2CC(=O)Nc3nc(N4CCCCC4)sc32)c1OC (configuration not stated)	19.3%
COc1ccccc1NC(=O)CC(C)NCCc1sc(C)nc1C (configuration not stated)	71.3%
COCC(=O)N1CCC2(CCCN(Cc3cnn(C)c3)C2)C1 (configuration not stated)	47.4%
O=C(CCN1CCOC(Cn2cccn2)C1)NC1CCCCC1 (configuration not stated)	-107%
Cc1nc(CN(C)C2CCN(CCCOc3ccc(F)cc3)C2)no1 (configuration not stated)	-0.219%
Cc1nn(C)c2nc(N3CCN(Cc4nccn4C)CC3)sc12	37.6%
Cc1ccc(-c2noc(CN3CCn4c(nnc4C4CC4)C3)n2)cc1	-32.345%
O=C(Nc1ccccc1C(=O)NCCCN1CCOCC1)c1ccco1	51%
c1ccc(Cc2nnc(CN3CCCCC3Cn3cncn3)o2)cc1 (configuration not stated)	24%
CNc1nc(C)c(C(=O)N2CCCCC2CCc2ccccc2)s1 (configuration not stated)	-14.7%
CC(C)NC(=O)c1nc(Cn2c(C(F)F)nc3ccccc32)no1	62.4%

SMILES	INHIBITION
CN(CC(F)(F)F)C(=O)CNC(=O)N1CCC(N2CCCC2)C1 (configuration not stated)	30.9%
CC(C(=O)N1CCC(Nc2cccnn2)CC1)n1ccnc1 (configuration not stated)	23.4%
CNC(=O)N1CCC2(CC1)c1ncc(-c3cccc(F)c3)n1CCN2C	63.3%
c1ccc(-c2nnn3c2COC(CNCC2CCOCC2)C3)cc1 (configuration not stated)	44.9%
Cc1cccc(OCCN2CCN(Cc3noc(C)n3)CC2)c1	30.6%
CN1CCN(C2CCOCC2)CC12CCC(=O)N(CC1CC1)CC2 (configuration not stated)	5.46%
CC1CN(c2cc(CNCc3cccc4c3OCCO4)ccn2)CCO1 (configuration not stated)	-26.2%
Cc1ncc2c(n1)CN(C(C(N)=O)c1ccc(F)cc1)CC2 (configuration not stated)	58.5%
O=C(c1ccnnc1)N1CC[C@H]2[C@H]1CCN2S(=O)(=O)C1CC1	63.1%
COCCO[C@@H]1CCN(Cc2csc(C)n2)[C@H]1Cc1ccccc1	18.1%
O=C(c1ccc[nH]1)N1CCCC2(CCCN2Cc2cccnc2)C1 (configuration not stated)	12.1%
c1ccc(Cc2nc(CNC3CCOC4(CCOCC4)C3)no2)cc1 (configuration not stated)	-40.7%
Cc1nc(C)c2c(n1)CCN(C(=O)C1(C#N)CC1)CC2	23.1%
COCCN(C)C[C@@H]1CN(C(=O)c2cccc(C(F)(F)F)c2)C[C@@H]1CO	23.5%
CN(c1ccc(CNc2ccc(Cl)cn2)cc1)S(C)(=O)=O	-95.7%
COc1ncc(-c2nccn2-c2ccccc2CN2CCOCC2)cn1	32.3%
CC(C)CN1CCn2nc(CNc3ncnc4[nH]ccc34)cc2C1	-2.39%
O=C(CN(CC(O)c1ccc(F)cc1)C1CC1)NCc1cccs1 (configuration not stated)	65.4%
CCN(CC(=O)NC)C(=O)Cc1csc(C(C)C)n1	62.4%
